Molecules are shown by their SMILES. Values joined by “and” are separate entries in the source; they are usually repeats but may differ in a detail not shown here. Equal values may be shown once.

The test deals with Escherichia coli IAI1. Nature of the test: growth AUC relative to DMSO control (median of replicates) (fraction); higher = more growth (less inhibition), active = hit call of the paper. As to conditions: 20 µM; 24 h;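 active = AUC reduced over 20% with Padj below 0.05 in at least 2 of 3 replicates; inactive = otherwise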. The essentials:
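Gut bacterial monocultures were grown anaerobically at 37 °C in mGAM from a starting OD600 of 0.05 with 20 µM compound (1% DMSO), in round-bottom 96-well plates under pierced gas-permeable seals, and OD600 was read hourly for 24 h. With the minimum OD set to 0, area under the growth curve was normalised to the plate median of solvent-only wells, or to row and column medians on the industrial chemical plate. Each value is the median of three biological replicates grown on separate days.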
Consider `C/C(=N\NC(=O)Nc1cc(F)cc(F)c1)c1ncccc1C(=O)[O-].[Na+]`, for which the “growth AUC” value is 0.995 (inactive).

Turning to `OC(Cc1ccccc1Cl)(Cn1cncn1)C1(Cl)CC1` (centres undefined), the “growth AUC” value is 0.941 (inactive).

Consider `COC(=O)C1(O)c2ccccc2-c2ccccc21`, for which the “growth AUC” value is 1.01 (inactive).

Regarding `Cc1occc1C(=O)Nc1ccccc1`, the “growth AUC” value is 0.953 (inactive).

`Clc1ccc(C(c2ccc(Cl)cc2)C(Cl)Cl)cc1`: the “growth AUC” value is 0.984 (inactive).

In the case of `CC1(C)C(C=C(Cl)Cl)C1C(=O)OC(C#N)c1ccc(F)c(Oc2ccccc2)c1` (mixture of isomers), the “growth AUC” value was 0.991 (inactive).

Take `COc1cc(C)c(C(=O)c2c(OC)ccc(Br)c2C)c(OC)c1OC`: the “growth AUC” value is 0.971 (inactive).

On to `ClC1C(Cl)C(Cl)C(Cl)C(Cl)C1Cl` (centres undefined), for which the “growth AUC” value was 1 (inactive) and 1.02 (inactive) and 1.01 (inactive).

`Cc1ccc(NC(=O)c2snnc2C)cc1Cl`: the “growth AUC” value is 0.937 (inactive).

As to `CN(C)C(=O)C(c1ccccc1)c1ccccc1`, the “growth AUC” value is 0.977 (inactive).

Take `Cc1cnc(C2=NC(C)(C(C)C)C(=O)N2)c(C(=O)O)c1` (centres undefined): the “growth AUC” value was 1.01 (inactive).

For `CCNc1nc(NCC)nc(SC)n1`, the “growth AUC” value was 0.99 (inactive).

`O=c1oc2ccccc2c(O)c1C1CC(c2ccc(-c3ccccc3)cc2)Cc2ccccc21` (centres undefined): the “growth AUC” value is 0.959 (inactive).

In the case of `Oc1ccc(-c2ccccc2)cc1`, the “growth AUC” value is 0.987 (inactive).

As to `CNC(=O)N(C)c1nnc(C(C)(C)C)s1`, the “growth AUC” value is 0.945 (inactive).

Consider `COP(=O)(OC)Oc1ccc(SC)c(C)c1`, for which the “growth AUC” value was 1.02 (inactive).

Take `CC(C)N1C(=O)c2ccccc2NS1(=O)=O`: the “growth AUC” value is 0.97 (inactive).

In the case of `COP(=O)(OC)C(O)C(Cl)(Cl)Cl` (centres undefined), the “growth AUC” value is 1.01 (inactive).

Regarding `CCOP(=O)(NC(C)C)Oc1ccc(S(C)(=O)=O)c(C)c1` (centres undefined), the “growth AUC” value was 1.02 (inactive).

Turning to `CCOP(=S)(OCC)SCS(=O)(=O)C(C)(C)C`, the “growth AUC” value was 0.966 (inactive).

Turning to `CCCN(CC1CC1)c1c([N+](=O)[O-])cc(C(F)(F)F)cc1[N+](=O)[O-]`, the “growth AUC” value was 1.03 (inactive).

For `c1coc(-c2nc3ccccc3[nH]2)c1`, the “growth AUC” value was 0.986 (inactive).

Turning to `CC(Oc1ccc(Cl)cc1Cl)C(=O)O` (centres undefined), the “growth AUC” value is 0.966 (inactive).

For the compound `N#Cc1cc(I)c(O)c(I)c1`, the “growth AUC” value is 0.764 (active).

For the compound `CCC(C)Nc1c([N+](=O)[O-])cc(C(C)(C)C)cc1[N+](=O)[O-]` (centres undefined), the “growth AUC” value is 0.939 (inactive).

In the case of `c1cc2c3c(cccc3c1)CC2`, the “growth AUC” value was 1.01 (inactive).

As to `CSC1=N[C@@](C)(c2ccccc2)C(=O)N1Nc1ccccc1`, the “growth AUC” value is 0.993 (inactive).

For the compound `CC1(C)CN=C(NN=C(/C=C/c2ccc(C(F)(F)F)cc2)/C=C/c2ccc(C(F)(F)F)cc2)NC1`, the “growth AUC” value was 1.04 (inactive).

For the compound `CCOc1cc(Oc2ccc(C(F)(F)F)cc2Cl)ccc1[N+](=O)[O-]`, the “growth AUC” value is 0.979 (inactive).

Turning to `Nc1cccc(Cl)c1Cl`, the “growth AUC” value is 1.03 (inactive).

As for `CCNS(=O)(=O)C(F)(F)C(F)(F)C(F)(F)C(F)(F)C(F)(F)C(F)(F)C(F)(F)C(F)(F)F`, the “growth AUC” value is 0.99 (inactive).

Turning to `Nc1ccc(Cc2ccc(N)c(Cl)c2)cc1Cl`, the “growth AUC” value was 1.01 (inactive).

With `COc1nc(C)nc(NC(=O)NS(=O)(=O)c2ccccc2CCC(F)(F)F)n1`, the “growth AUC” value is 0.976 (inactive).

Consider `CCOP(=O)(OCC)OP(=O)(OCC)OCC`, for which the “growth AUC” value was 1.02 (inactive).

In the case of `CCNP(=S)(OC)O/C(C)=C/C(=O)OC(C)C` (centres undefined), the “growth AUC” value is 0.951 (inactive).

In the case of `CCN(CC)N=O`, the “growth AUC” value is 1.04 (inactive).

Take `COC(=O)C(C)N(C(=O)Cc1ccccc1)c1c(C)cccc1C` (centres undefined): the “growth AUC” value was 0.972 (inactive).

In the case of `C#CCN1C(=O)COc2cc(F)c(N3C(=O)C4=C(CCCC4)C3=O)cc21`, the “growth AUC” value was 0.984 (inactive).

On to `N#Cc1c(Cl)c(Cl)c(Cl)c(C#N)c1Cl`, for which the “growth AUC” value is 0.96 (inactive).

Values taken from the supplement of paper PMC12669032.
